Bioassay records: PubChem, National Center for Advancing Translational Sciences (NCATS)
The list is not random: actives were taken first. Their share in the collection is about 3%.
USP1 inh: Inhibitors of USP1/UAF1: Primary Screen. 0.23% of 390,000 active. recombinant USP1/UAF1, Ub-Rhodamine cleavage fluorescence. Potency, µM (top dose mostly 57.1 µM), for inactives: top-dose activity change, negative = inhibition, usual class: inhibitors. AID 743255, 2014; further: on the % scale 0 is the no-effect control and ±100 the full control effect; nearly all actives have a fitted effect of over 60% in size
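High-throughput fluorogenic screen: 1nM USP1/UAF1 complex, Ub-Rho substrate 150nM final, 50mM HEPES pH 7.8 with 0.5mM EDTA, 0.1 mg/ml BSA, 1mM TCEP and 0.01% Tween-20.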
PLK1 PBD inh: qHTS for Inhibitors of PLK1-PDB (polo-like kinase 1 - polo-box domain): Primary Screen | Serine/threonine-protein kinase PLK1 (Homo sapiens), P53350 | Plk1 PBD binding of FITC phosphopeptide, fluorescence polarization | Potency, µM, for inactives: max response, negative = inhibition, hits mostly inhibitors | 2.8% of 360,000 active | AID 720504, 2013; further: series mostly up to about 57 µM; on the % scale 0 is the no-effect control and ±100 the full control effect; nearly all actives have a fitted effect of over 65% in size
TSG101-PTAP inh: qHTS Assay for Iinhibitors of HIV-1 Budding by Blocking the Interaction of PTAP/TSG101. Potency, µM (doses to about 115 µM), without a hit: at the highest dose activity change, negative = inhibition, actives largely listed as inhibitors. 340,000 tested, under 10 active. Fluorescence polarization, FITC-PTAP peptide / Tsg101 binding. Tumor susceptibility gene 101 protein (Homo sapiens), Q99816; active means well fitted inhibition curve with a large enough effect in the main read-out, with a control signal flat, not every such curve was filed as active; inconclusive means small, poorly fitted or top-dose-only effect, or effect the other way, or a change in a side signal; inactive means no such curve, though single readings can be large or run the other way; further: % of control where 0% means no effect
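Fluorescence anisotropy tracks displacement of a FITC-tagged PTAP peptide (50 nM) from the Tsg101 binding domain (10 uM), following a 20 min room-temperature incubation at pH 7.5.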
VDR inhibitor: Inhibitors of the vitamin D receptor (VDR): qHTS. Vitamin D3 receptor (Homo sapiens), P11473. VDR-SRC2-3 peptide fluorescence polarization, 2 h. 0.93% of 400,000 active. Potency, µM, inactives show max response, negative = inhibition, most hits filed as inhibitors; further: on the % scale 0 is the no-effect control and ±100 the full control effect
Target sequence (P11473 whole entry, looked up): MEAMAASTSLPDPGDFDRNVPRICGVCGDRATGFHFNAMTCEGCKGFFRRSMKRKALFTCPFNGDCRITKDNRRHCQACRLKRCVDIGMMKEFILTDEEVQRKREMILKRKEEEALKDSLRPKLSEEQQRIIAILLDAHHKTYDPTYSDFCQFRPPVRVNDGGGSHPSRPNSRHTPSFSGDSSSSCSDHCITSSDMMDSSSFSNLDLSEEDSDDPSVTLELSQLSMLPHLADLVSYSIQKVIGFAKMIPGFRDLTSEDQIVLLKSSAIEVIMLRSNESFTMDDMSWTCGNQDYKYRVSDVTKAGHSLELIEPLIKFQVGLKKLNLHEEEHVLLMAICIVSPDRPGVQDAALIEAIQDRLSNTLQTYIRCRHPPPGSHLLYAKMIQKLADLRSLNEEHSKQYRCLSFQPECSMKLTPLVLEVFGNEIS
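Compounds are added to VDR with labelled SRC2-3 coactivator peptide and held 2 h at room temperature. Inhibition of the VDR–peptide interaction is then read as a change in fluorescence polarization.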
KAT2A inh: qHTS Assay for Inhibitors of GCN5L2 | GCN5L2 HAT assay, ThioGlo1 CoA-SH fluorescence | Histone acetyltransferase KAT2A (Homo sapiens), Q92830 | Potency, µM (highest dose often 58.9 µM), inactives show at the top dose activity change, negative = inhibition, usual class: inhibitors | 0.21% of 390,000 active; further: on the % scale 0 is the no-effect control and ±100 the full control effect
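GCN5L2 (20nM final) in 50mM HEPES, 0.1mM EDTA pH 7.5, 0.01% Tween-20 was preincubated 15 min at room temperature with compound, then given ThioGlo1 (50uM), H3(1-25) peptide (75uM) and acetyl-CoA (70uM); CoA-thiol fluorescence (Ex340/Em540) was read at 0 and 20 min.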
VDR confirm: qHTS for Inhibitors of the vitamin D receptor (VDR): Hit Validation in Primary Screen; shares compounds with VDR inhibitor; VDR-coactivator inhibition assay, qHTS confirmation; Potency, µM, hits mostly inhibitors; 89% of 840 active; AID 602199, 2012
VDR FP: qHTS for Inhibitors of the vitamin D receptor (VDR): Hit Validation using a Fluorescein Assay. shares compounds with VDR inhibitor. VDR-coactivator binding, fluorescein fluorescence polarization. Potency, µM (series often up to 57.1 µM), without a hit: top-dose activity change, negative = inhibition, most hits filed as inhibitors. 48% of 840 active. AID 602200, 2012
VDR bla reporter: qHTS for Inhibitors of the vitamin D receptor (VDR): Hit Validation using a Beta-Lactamase Assay | 23% of 840 active | VDR beta-lactamase reporter cells, FRET ratio; cells co-treated with VDR agonist LG190178 | Potency, µM (titrated, usually from 46.1 µM), for the others: at the top dose activity change, negative = inhibition, most hits filed as inhibitors | AID 602202, 2012 | shares compounds with VDR inhibitor; further: on the % scale 0 is the no-effect control and ±100 the full control effect
VDR viability: qHTS for Inhibitors of the vitamin D receptor (VDR): Hit Validation using a Cytotoxicity Assay; shares compounds with VDR inhibitor; cytotoxicity counter-screen, cell viability, qHTS; Potency, µM (top dose mostly 48.3 µM), for inactives: at the top dose activity change, negative = cytotoxicity, most hits filed as cytotoxic; 18% of 840 active; AID 602204, 2012;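 further: plate controls were DMSO for no effect and high-concentration cycloheximide for full effect; nearly all actives have a fitted effect of over 75% in size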
* hit, by the source's call; ? = inconclusive; nt = not tested or not shown. Unless noted, the call rests on the fitted dose curve; in most records, active means well fitted curve in the direction sought with a large enough effect; inconclusive means small, poorly fitted or top-dose-only effect, or another doubt; inactive means no such curve, though single readings can be large; an effect the other way counts as inactive or inconclusive. Potency means the concentration at half of the fitted maximal effect.

SMILES	USP1 inh	PLK1 PBD inh	TSG101-PTAP inh	VDR inhibitor	KAT2A inh	VDR confirm	VDR FP	VDR bla reporter	VDR viability
O=[S@]1Oc2ccccc2-c2ccccc21	-17%	2.1µM*	19%	6.3µM*	nt	4.7*	?	-10%	31%
CCN(Cc1ccncc1)C(=O)c1cc(COc2c(C)cccc2C)on1	-9%	-5%	-2%	26%	-6%	nt	nt	nt	nt
Cc1ccc(S(=O)(=O)Oc2ccc(/C=C3\C(=N)N4N=C(S(C)(=O)=O)SC4=NC3=O)cc2)cc1	-25%	15µM*	-3%	50µM*	?	?	3.2µM*	24%	?
Cc1cc(OC(C)C(=O)Nc2c(C(=O)c3ccc(F)cc3)oc3ccccc23)ccc1Cl (stereo unspecified)	-17%	nt	nt	-5%	-4%	nt	nt	nt	nt
CCn1nc(C)cc1-c1nnc(Sc2ncc([N+](=O)[O-])s2)n1C	-12%	?	-2%	7.9µM*	-11%	4.7*	3.5µM*	3.7µM*	?
CCOc1cc(/C=C2\N=C(C)OC2=O)cc(Br)c1OCC(=O)OC	-14%	?	-7%	20µM*	1%	11*	?	8%	6%
CCOC(=O)c1c(NC(=O)c2ccco2)n(C2CCCCC2)c2nc3ccccc3nc12	16µM*	-23%	2%	?	-9%	3.2*	?	-20%	-7%
COc1cccc(NC(=O)c2oc3ccccc3c2NC(=O)C23CC4CC(CC(C4)C2)C3)c1	?	nt	nt	-9%	-9%	nt	nt	nt	nt
O=C(NCc1ccccc1Br)c1ccc2c(c1)nc1n2CCOC1	-4%	nt	nt	5%	-4%	nt	nt	nt	nt
O=C(O)c1ccc(Cl)c(S(=O)(=O)Nc2ccc(OCc3ccccc3)cc2)c1	-9%	-4%	-6%	-3%	-5%	nt	nt	nt	nt
COc1cccc(N=Cc2nc(-c3ccccc3)oc2OC(C)=O)c1	-7%	?	-3%	?	-7%	nt	nt	nt	nt
CC(C)c1nnc(NC(=O)c2nc(S(=O)(=O)Cc3ccccc3F)ncc2Cl)s1	-22%	-12%	-6%	20µM*	4%	8.4*	3.2µM*	18µM*	21µM*
COCCCNC(=O)c1ccc(Cn2c(SCc3ccc(F)cc3)nc3cccnc32)cc1	-10%	nt	nt	10%	-2%	nt	nt	nt	nt
CCCCC[C@H](O)/C=C/[C@@H]1[C@@H](C/C=C\CCCC(=O)OC)[C@@H](O)C[C@H]1O	-8%	-15%	-1%	-14%	-6%	nt	nt	nt	nt
O=C(Nc1sc2c(c1C(=O)O)CCC2)c1ccc(F)cc1	-20%	-23%	-5%	2%	-10%	nt	nt	nt	nt
Cc1ccc(CNC(=O)C2=CCN(S(=O)(=O)c3ccc(C)cc3)CC2)cc1	nt	nt	nt	nt	-3%	nt	nt	nt	nt
CCOc1ccc(Cl)cc1/C=C1/C(=O)ON=C1C	-16%	?	-7%	?	-14%	8.9*	3.5µM*	-5%	9%
